# A selection: hits, their analogues and other compounds. The true share with any hit is near 1.3%.
# KAT2A inh: GCN5L2 (KAT2A) acetyltransferase inhibition. Q92830. GCN5L2 HAT assay, ThioGlo1 CoA-SH fluorescence. Potency, µM (highest dose often 58.9 µM), inactives show at the top dose activity change, negative = inhibition, usual class: inhibitors. 390,000 compounds, 0.21% hits; further: potency means the concentration at half of the fitted maximal effect
#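 GCN5L2 (20 nM) in 50mM HEPES pH 7.5, 0.1mM EDTA, 0.01% Tween-20 preincubated 15 min with compounds at room temperature. Reaction started with H3(1-25) 75uM, acetyl-CoA 70uM, ThioGlo1 50uM; CoA-thiol fluorescence (Ex340/Em540) read at 0 and 20 min.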
# TrxR1 inh: inhibitors of rat thioredoxin reductase 1 | O89049 | recombinant rTrxR1, NADPH fluorescence consumption, selenite substrate | Potency, µM (top dose mostly 114 µM), without a hit: at the top dose activity change, negative = inhibition, usual class: inhibitors | 390,000 compounds, 1% hits; further: potency means the concentration at half of the fitted maximal effect; nearly all actives have a fitted effect of over 65% in size
#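 Rat TrxR1 (90 nM in the dispensed reagent) was pre-reduced with 400 uM NADPH for 5 min at room temperature, then incubated with compound for 15 min. After 400 uM selenite was added, NADPH fluorescence (Ex 340/Em 450 nm) was followed for 8 min.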
# GALK inhibitor: inhibitors of human galactokinase | Purified GALK, Kinase-Glo residual ATP luminescence | Potency, µM (series often up to 57.5 µM), without a hit: at the top dose activity change, negative = inhibition, usual class: inhibitors | 270,000 compounds, 0.007% hits | P51570; further: potency means the concentration at half of the fitted maximal effect
# Target sequence (P51570 whole entry, looked up): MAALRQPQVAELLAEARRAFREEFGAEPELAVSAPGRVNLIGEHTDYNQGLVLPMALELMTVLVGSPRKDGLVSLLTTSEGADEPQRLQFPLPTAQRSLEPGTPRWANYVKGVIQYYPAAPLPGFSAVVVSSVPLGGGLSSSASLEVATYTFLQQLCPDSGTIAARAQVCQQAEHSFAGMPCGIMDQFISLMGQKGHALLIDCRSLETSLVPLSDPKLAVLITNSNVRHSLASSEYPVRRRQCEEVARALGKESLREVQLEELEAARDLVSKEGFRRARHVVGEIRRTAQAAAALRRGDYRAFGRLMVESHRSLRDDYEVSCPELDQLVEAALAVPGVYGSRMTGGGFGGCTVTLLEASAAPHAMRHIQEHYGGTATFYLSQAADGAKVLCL
#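 Luminescence from leftover ATP (Ultra-Glo luciferase/luciferin) served as read-out after a 1 h room-temperature reaction of 5 nM GALK with 35 uM ATP and 100 uM galactose.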
# Pin1 inh: human Pin1 inhibition; Q13526; Pin1 FP peptide displacement, HiFluor488, 10 min; Potency, µM (doses to about 115 µM), for inactives: at the highest dose activity, negative = inhibition, usual class: inhibitors; 390,000 compounds, 0.009% hits; AID 504891; active means well fitted inhibition curve with a large enough effect in the polarisation, with a control signal flat, not every such curve was filed as active; inconclusive means small, poorly fitted or top-dose-only effect, or effect the other way, or a change in a side signal; inactive means no such curve, though single readings can be large or run the other way; the % refers to the polarisation; further: potency means the concentration at half of the fitted maximal effect
# Target sequence (Q13526 whole entry, looked up): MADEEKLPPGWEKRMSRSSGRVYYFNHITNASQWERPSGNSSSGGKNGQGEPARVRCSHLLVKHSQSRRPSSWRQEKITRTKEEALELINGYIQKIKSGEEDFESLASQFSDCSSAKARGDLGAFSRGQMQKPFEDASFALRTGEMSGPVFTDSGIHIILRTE
# Giardia killer: kills Giardia lamblia | Giardia lamblia trophozoite viability | activity change, % at 7.66 µM, hits read low | 340,000 compounds, 0.15% hits | AID 540267; in the data active means activity change below about -80%; inconclusive means between about -30% and that limit;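 further: parasites exposed to compound for two days anaerobically before the ATP read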
#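 Luminescent ATP signal served as the viability read-out, measured 15-30 min after adding ATP detection reagent to trophozoites that had been incubated with compounds for 48 hrs at 37 deg C anaerobically at 100 cells/well.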
# TrxR1 substrate: substrates of rat thioredoxin reductase 1 | Potency, µM (highest dose often 114 µM), for inactives: top-dose activity change, negative = substrate turnover | 390,000 compounds, 0.01% hits | purified TrxR1 substrate turnover, NADPH consumption readout; further: potency means the concentration at half of the fitted maximal effect; nearly all actives have a fitted effect of over 50% in size
#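 Rat TrxR1, dispensed at 90 nM, was prereduced with 400 uM NADPH (final) for 5 min at ~22 deg C, then incubated with compound 15 min before 400 uM selenite. A first-read NADPH fluorescence drop versus no-compound background flagged substrates.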
# Active calls of the source: *; ? = inconclusive; . = not tested or not shown; ! = not confirmed by another sample; [ ] = dose if it differs, or a comment. Unless noted, the call rests on the fitted dose curve; in most records, active means well fitted curve in the direction sought with a large enough effect; inconclusive means small, poorly fitted or top-dose-only effect, or another doubt; inactive means no such curve, though single readings can be large; an effect the other way counts as inactive or inconclusive. On the % scale 0 is the no-effect control and ±100 the full control effect.
SMILES,KAT2A inh,TrxR1 inh,GALK inhibitor,Pin1 inh,Giardia killer,TrxR1 substrate
O=C(N/N=C/c1ccc([N+](=O)[O-])o1)c1cc(-c2cccc(Br)c2)nc2ccccc12,-11%,-23%,.,2%,-86*,-7%
CC[n+]1ccc(/C=C/c2ccc(N(C)C)cc2)c2ccccc21,-4%,-11%,14%,13%,-29,-5%
CC1=C(C)/C(=N/OC(=O)c2cccc([N+](=O)[O-])c2)C=CC1=O,-7%,8.9µM*,-1%,0%,-2,-6%
CC(=O)c1cccc(OCc2cc(C(=O)N(C)Cc3ccc(C)o3)no2)c1,-13%,3.5µM*,3%,6%,-3,-3%
COc1ccc(C(C)=O)cc1COC(=O)c1cc(C)nc2ccccc12,-9%,?,15%,2%,-16,6%
Cc1ccc(S(=O)(=O)NCCOC(=O)Nc2sc(=S)n(C)c2C)cc1,-10%,7.1µM*,2%,-5%,-8,3%
O=C(NC1CCCC1)C(c1ccc(Cl)cc1)N(Cc1ccc(F)cc1)C(=O)CCl (stereo not given),-2%,13µM*,1%,-10%,-3,4%
CCOC(=O)c1c(C)n(C)c2ccc(OC(=O)c3ccc([N+](=O)[O-])cc3)cc12,8.9µM*,8%,-2%,-7%,-6,0%
O=C(NCc1ccccc1)c1nc(S(=O)(=O)Cc2ccccc2)ncc1Cl,?,2.8µM*!,1%,4%,12,-2%
CNc1ccc(C(=O)OCC(=O)NC(=O)NC2CCCCC2)cc1[N+](=O)[O-],-8%,19%,.,10%,26,-1%
O=C(NCc1ccco1)/C(=C/c1ccco1)NC(=O)c1ccc(Br)o1,36%,50µM*,1%,-8%,2,-7%
COc1ccc(C(=O)NC(Cc2c[nH]c3ccccc23)C(=O)O)cc1 (stereo not given),1%,14%,.,11%,0,3%
CCOC(=O)c1cccc(NC(=O)/C=C/c2cccc([N+](=O)[O-])c2)c1,27%,15%,2%,-4%,7,10%
Cc1cc(Cl)n2c(nc3cc(F)c(F)cc32)c1C#N,-8%,6.3µM*,-18%,33%,3,2%[57.1 µM]
COc1c(N)c2c(c([N+](=O)[O-])c1OC)C(=O)OC2,.,-1%[57.1 µM],.,-6%,5,-8%
Cc1ccc(-c2cc(C(=O)O)c3ccccc3n2)s1,?,79µM*,2%,-2%,-23,827%
COc1ccc(-c2cc(OC(=O)c3ccc(Cl)cc3)c3c(C)oc(C)c3c(=O)c2)cc1,-8%,50µM*,.,-5%,.,-7%
O=C(CNC(=O)c1ccccc1)OCC(=O)c1ccccc1,.,2%,.,7%,-8,-3%
COC(=O)c1cscc1S(=O)(=O)Cc1ccccc1,-3%,20µM*,-1%,4%,18,0%
O=c1cc(-c2ccc(OCc3ccccc3)cc2)oc2cc(OCc3ccccc3)cc(OCc3ccccc3)c12,-24%,40µM*,.,-26%,23,4%
N#CC(C#N)=Cc1cc2ccccc2nc1N1CCCCC1,-8%,18µM*,-5%,4%,-17,1%
COc1ccc(-c2cc3ccc(OC(C)C(=O)O)cc3oc2=O)cc1 (stereo not given),?,71µM*,1%,0%,-5,880%
O=C(Nc1ccccc1)Nc1cccc(C(F)(F)F)c1,-8%,-65%,0%,2%,-7,8%[57.1 µM]
CCCCOc1ccc(SCCCN2CCOCC2)cc1,.,9%,.,-5%,-24,-5%
O=C(Nc1nc(-c2cccs2)cs1)c1ccc([N+](=O)[O-])o1,-7%,-18%,.,-8%,-82*,-2%
SMILES,KAT2A inh,TrxR1 inh,GALK inhibitor,Pin1 inh,Giardia killer,TrxR1 substrate
CCOC(=O)c1ccc(-n2c(CCC(=O)O)ccc2-c2ccccc2)cc1O,-3%,50µM*,.,38%,.,2%
O=C(CSc1nnc(C2CCCCC2)n1Cc1ccccc1)NCc1ccco1,0%,45µM*,2%,?,-11,-3%
O=C(NCc1ccc(F)cc1)n1cc(P(=S)(c2ccccc2)c2ccccc2)c2ccccc21,.,.,.,1%,.,.
CSCC[C@H](N)C(=O)N[C@@H](C)C(=O)NCC(=O)N[C@@H](CCCN=C(N)N)C(=O)N[C@@H](CO)C(=O)NCC(=O)N[C@@H](CC(=O)O)C(=O)N[C@@H](CO)C(=O)N[C@@H](CC(=O)O)C(=O)N[C@@H](CCC(=O)O)C(=O)N[C@@H](CC(=O)O)C(=O)N[C@@H](CC(C)C)C(=O)N[C@@H](CC(C)C)C(=O)N[C@@H](CCCCN)C(=O)N[C@@H](C)C(=O)N[C@H](C(=O)O)C(C)C,47%,.,.,.,.,.
Cn1c(=O)c(C(=O)CCl)c(N)n(Cc2ccccc2)c1=O,-2%,?,.,2%,7,11%[57.1 µM]
COc1ccc(C(=O)C(CN2CCOCC2)c2ccccc2)cc1 (stereo not given),0%,-7%,0%,2%,-12,6%
COc1ccc(-n2ncc(C(=O)Nc3cccc(C(F)(F)F)c3)c2C2CCN(C(=O)OC(C)(C)C)CC2)cc1,25%,17%,.,9%,.,3%
C[n+]1ccc(/C=C/c2cc[n+](C)c3ccccc23)c2ccccc21,.,-27%,.,.,.,6%
O=C(NC1CCCCC1)c1cnn2c(C(F)(F)F)cc(-c3ccco3)nc12,-10%,3.5µM*,1%,2%,-4,15%
COc1ccc(S(=O)(=O)Cc2ccc(C(=O)O)o2)cc1,-3%,-13%,0%,-3%,0,6%
COc1cc2c(cc1OC)C(C)N(C(=O)c1cc3c(=O)oc4ccc(C)cc4c3s1)CC2 (stereo not given),-1%,79µM*,.,-1%,-19,25%
Clc1ccccc1CSc1nnc(-c2cccnc2)n1Cc1ccco1,-9%,25µM*,2%,3%,-1,1%
O=C(Nc1cccc(S(=O)(=O)N2CCCCC2)c1)c1cc(=O)[nH]c2ccccc12,-6%,-9%[11.4 µM],.,1%,-7,-3%[11.4 µM]
c1cc(C(c2nnnn2C2CCCC2)N2CCOCC2)ccn1 (stereo not given),-12%,14µM*,1%,0%,3,7%
CCCCCC(=O)N(O)C1CC(=O)N(c2ccccc2)C1=O (stereo not given),-21%,3.5µM*,3%,4%,-23,-21%[57.1 µM]
O=C(Nc1cccc(NC(=O)c2cccs2)c1)c1ccc([N+](=O)[O-])o1,-12%,-20%,5%,-4%,-89*,-8%
COC/C=C/C1=CC2=CC(=O)C(C)(OC(=O)C3CCCC3)C(=O)C2=CO1 (stereo not given),14%,13µM*,-2%,?,14,10%[57.1 µM]
Cc1cccc(NC2(C(=O)O)CCCC2)c1,.,1%,.,-3%,-14,8%
O=C(NCCCc1cnc[nH]1)NCCCN(Cc1ccc(Cl)cc1)c1ccc(Br)cn1,.,18%,.,-1%,3,-5%
O=C(O)c1ccccc1Oc1ccc(Oc2ccccc2)cc1,-1%,27%,7%,0%,17,2%
C=C1[C@@H](O)[C@H](Cc2ccccc2)N(Cc2ccccc2Br)S1(=O)=O,.,14µM*,.,5%,-7,-3%

# High-throughput results deposited in PubChem by National Center for Advancing Translational Sciences (NCATS).
